Out of some 53,000 sequences screened, about 3,700 (7%) were called active.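 Rule for the calls: active = gene knockdowns whose robust z-score for IL-1 alpha signal is at least 2 or at most -2, so actives lie on both sides; inactive = the rest.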 The full list was thinned out, with actives kept by preference.
assay: Components of the Cytosolic LPS Sensing Pathway: Gene Identification via Genome-wide siRNA Screen; conditions: RAW264.7 macrophages, IL-1a HTRF, actives lie on both sides, screened at 100 nM (by protocol), cells primed 5 h with Pam3CSK4 first;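 note: robust z of the log signal after scaling to non-targeting control siRNA wells of the plate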
In short: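 IL-1a HTRF of supernatants after 24 hour LipidA transfection of Pam3CSK4-primed (5 hours) RAW264.7 cells, 48h post-siRNA transfection (100 nM). Scores: percent of plate negative-control median, then log-based robust z-score.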

Sequence | z-score
GGACAACUUCCUAGGGCUCTT against Esyt3 | 0.248 (inactive)
GGCAUGCCUGUUGCUAUGATT against Cyp3a44 | 0.182 (inactive)
GGACCGAUUAAGGAAGGAATT against Ppp1r1a | 2.49 (active)
GCCAUCUACUUUGUUAUAGTT against Kcnk4 | 0.725 (inactive)
GGUUAUCGGUUGUACAUAUTT against Chd3 | 1.03 (inactive)
GGGUUUCUUCGUGUCUAUUTT against Pth2r | 1.56 (inactive)
GGAGAUUCACUUUCUAUCUTT against B3gnt9 | 0.656 (inactive)
GGUGAGCUUGGUUUCUAAATT against Gdf15 | 2.28 (active)
GCAUGUUAAGCCUUGUAUATT against Tnpo1 | -1.67 (inactive)
GGCCAGUAGAUCCUUCUAATT against Fgf16 | 0.406 (inactive)
GGUGGAUUAAGUCUCAAAATT against Pcdhb22 | 0.592 (inactive)
CGGCAACUCAACAAGCUUATT against Cbfa2t3 | 2.38 (active)
GGAUGUUAAAGCCAUAUACTT against Msh6 | -0.788 (inactive)
GGAGCAGGUUACCAGAAAATT against E130114P18Rik | 0.301 (inactive)
GGAUUGGUUUAGUCAAUAATT against Psmc4 | -2.03 (active)
GGAUCUCUUUUUUCACAUGTT against Kcne2 | 0.605 (inactive)
GGAAGAUGGGCGACUCUAUTT against Pkmyt1 | 0.176 (inactive)
GGUGCACACCAAUGUUCUGTT against Efemp2 | 2.03 (active)
GGAGAUACUAUGUUGCAUUTT against Fgf9 | 0.537 (inactive)
GGAGAUCUCACCGACAUUGTT against Cpt1c | -1.22 (inactive)
GGAUCCAUUUUGAGGAUUUTT against Vipr1 | -0.056 (inactive)
GCGGGAGCUUAGCUUUUAUTT against G6pc3 | 3.33 (active)
GGAACAUUUCUGGAUUGUUTT against Muc1 | -0.503 (inactive)
GGUUGGUUCUUACUUGAAATT against Mindy3 | 0.613 (inactive)
GGCCAGCAAUAAAACUGUCTT against Max | -0.326 (inactive)
GGACACCAUGCCACAGACATT against Hlx | -1.43 (inactive)
GCUGCUCCCUCUAAUAAAATT against Cbr1 | -0.913 (inactive)
GGACCUCCCACAGUGUUAUTT against Enpp2 | -0.574 (inactive)
GCAGUUACAGGAAAUCGAGTT against Cdr2 | -0.746 (inactive)
GCCUGAAAGGCCUCACAAATT against Eloa | -0.72 (inactive)
